In PubChem BioAssay AID1159580 (chemical genetic matrix, 2015):
Where “and” joins values, the source holds several entries; their conditions need not be identical. Identical values can stand only once. Among all 5,500 compounds or so, about 2,000 (36%) were called active. Another 18% or so got no clear call; they are omitted. Cut-off read from the data, not from the text of the source: active = normalized growth mostly below about 0.91 (no sharp cut-off); inconclusive = no clear call, values can overlap the other calls; inactive = mostly above about 0.92. This is one part of the list.

Assay: chemical genetic growth profiling, strain panel (AID 1159580);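 note: tested at 20 µM; growth read once vehicle control cultures reached saturation at 30 °C; 1 = growth at the plate median or of vehicle wells; lower values mean less growth of the strain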
Conditions: S. cerevisiae deletion strains, growth OD

Measured: normalized growth

CC(=O)O[C@H]1C[C@H](O[C@H]2[C@@H](O)C[C@H](O[C@H]3[C@@H](O)C[C@H](O[C@H]4CC[C@@]5(C)C(CCC6C5C[C@@H](O)[C@]5(C)[C@@H](C7=CC(=O)OC7)CC[C@]65O)C4)O[C@@H]3C)O[C@@H]2C)O[C@H](C)[C@H]1O[C@@H]1O[C@H](CO)[C@@H](O)[C@H](O)[C@H]1O (stereo not given in full)
inactive: locus YAL021C, strain ccr4, active compounds read low 1 | locus YAL026C, strain drs2, active compounds read low 0.996 | locus YAL030W, strain snc1, active compounds read low 1 | locus YBL061C, strain skt5, active compounds read low 0.991 | locus YBR009C, strain hhf1, active compounds read low 0.995 | locus YBR021W, strain FUR4, active compounds read low 1.02 | locus YBR023C, strain chs3, active compounds read low 0.999 | locus YBR171W, strain sec66, active compounds read low 0.995 | locus YBR229C, strain ROT2, active compounds read low 1.01 | locus YBR231C, strain swc5, active compounds read low 0.987 | locus YBR279W, strain paf1, active compounds read low 0.996 | locus YCL011C, strain gbp2, active compounds read low 1 | locus YCL016C, strain dcc1, active compounds read low 0.996 | locus YCL029C, strain bik1, active compounds read low 0.985 | locus YCL061C, strain MRC1, active compounds read low 0.999 | locus YCL069W, strain vba3, active compounds read low 0.993 | locus YCR088W, strain abp1, active compounds read low 0.989 | locus YDL005C, strain med2, active compounds read low 0.996 | locus YDL035C, strain GPR1, active compounds read low 1.03 | locus YDL040C, strain nat1, active compounds read low 0.994 | locus YDL074C, strain BRE1, active compounds read low 1.02 | locus YDL101C, strain DUN1, active compounds read low 1.02 | locus YDL134C, strain PPH21, active compounds read low 1.02 | locus YDL185W, strain tfp1, active compounds read low 1 | locus YDL192W, strain arf1, active compounds read low 1.01 | locus YDR001C, strain nth1, active compounds read low 0.994 | locus YDR069C, strain doa4, active compounds read low 0.988 | locus YDR101C, strain arx1, active compounds read low 0.983 | locus YDR137W, strain rgp1, active compounds read low 0.997 | locus YDR150W, strain NUM1, active compounds read low 1.01 | locus YDR159W, strain sac3, active compounds read low 0.981 | locus YDR162C, strain NBP2, active compounds read low 1.02 | locus YDR195W, strain ref2 0.961 | locus YDR297W, strain sur2, active compounds read low 0.994 | locus YDR318W, strain mcm21, active compounds read low 0.989 | locus YDR334W, strain swr1, active compounds read low 0.999 | locus YDR335W, strain msn5, active compounds read low 1 | locus YDR388W, active compounds read low 0.989 | locus YDR392W, strain spt3, active compounds read low 0.979 | locus YDR502C, strain sam2, active compounds read low 1.01 | locus YEL003W, strain gim4, active compounds read low 0.995 | locus YEL037C, strain rad23, active compounds read low 0.999 | locus YEL061C, strain CIN8 (second series), active compounds read low 0.99 | locus YEL061C, strain CIN8, active compounds read low 1.01 | locus YER015W, strain faa2, active compounds read low 0.994 | locus YER016W, strain bim1, active compounds read low 0.993 | locus YER110C, active compounds read low 0.984 | locus YER111C, strain swi4, active compounds read low 0.997 | locus YER155C, strain BEM2 (second series), active compounds read low 1.01 | locus YER155C, strain BEM2, active compounds read low 1 | locus YER167W, strain BCK2, active compounds read low 1.01 | locus YFR010W, strain ubp6, active compounds read low 0.994 | locus YGL078C, strain dbp3, active compounds read low 1.01 | locus YGL086W, strain mad1, active compounds read low 0.998 | locus YGL167C, strain pmr1, active compounds read low 1 | locus YGL173C, strain kem1, active compounds read low 1 | locus YGL227W, strain vid30, active compounds read low 0.987 | locus YGL240W, strain doc1, active compounds read low 0.995 | locus YGL248W, strain PDE1, active compounds read low 1.01 | locus YGL253W, strain hxk2, active compounds read low 0.997 | locus YGR078C, strain PAC10, active compounds read low 1 | locus YGR135W, strain pre9, active compounds read low 1.01 | locus YGR229C, strain SMI1, active compounds read low 1.02 | locus YGR252W, strain gcn5, active compounds read low 1.17 | locus YHR013C, strain ard1, active compounds read low 0.969 | locus YHR027C, strain rpn1, active compounds read low 0.999 | locus YHR030C, strain SLT2, active compounds read low 1 and 0.975 | locus YHR079C, strain IRE1, active compounds read low 0.966 | locus YHR094C, strain hxt1, active compounds read low 0.973 | locus YHR129C, strain ARP1, active compounds read low 1.01 | locus YHR142W, strain chs7, active compounds read low 0.996 | locus YHR200W, strain rpn10, active compounds read low 1 | locus YIL066C, strain RNR3, active compounds read low 1.01 | locus YIL073C, strain SPO22, active compounds read low 1.08 | locus YIL125W, strain kgd1, active compounds read low 1 | locus YIR030C, strain dcg1, active compounds read low 0.988 | locus YJL092W, strain hpr5, active compounds read low 1 | locus YJL095W, strain BCK1 (second series), active compounds read low 0.998 | locus YJL095W, strain BCK1, active compounds read low 1 and 0.977 | locus YJL115W, strain asf1, active compounds read low 0.996 | locus YJL129C, strain trk1, active compounds read low 0.998 | locus YJL134W, strain LCB3, active compounds read low 1.01 | locus YJL154C, strain vps35, active compounds read low 0.993 | locus YJL164C, strain tpk1, active compounds read low 1.01 | locus YJL166W, strain qcr8, active compounds read low 1 | locus YJL168C, strain set2, active compounds read low 0.982 | locus YJL187C, strain SWE1 (second series), active compounds read low 1.01 | locus YJL187C, strain SWE1, active compounds read low 0.995 | locus YJR043C, strain POL32, active compounds read low 0.999 | locus YJR066W, strain TOR1, active compounds read low 0.933
